In all, about 5,500 compounds went through this assay and about 2,000 (36%) were called active. About 18% were inconclusive and are not listed. Cut-off read from the data, not from the text of the source: active = normalized growth mostly below about 0.91 (no sharp cut-off); inconclusive = no clear call, values can overlap the other calls; inactive = mostly above about 0.92. The list shows a part of the results.
Test: chemical genetic growth profiling, strain panel (AID 1159580);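 note: tested at 20 µM; growth read once vehicle control cultures reached saturation at 30 °C; 1 = growth at the plate median or of vehicle wells; lower values mean less growth of the strain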
Settings: growth OD

Measured: normalized growth

Nc1ccc(S(=O)(=O)Nc2cnc3ccccc3n2)cc1
inactive: S. cerevisiae deletion strains, locus YJR075W, strain HOC1, hits give low values 0.982 | S. cerevisiae deletion strains, locus YKL009W, strain mrt4, hits give low values 0.971 | S. cerevisiae deletion strains, locus YKL068W, hits give low values 0.985 | S. cerevisiae deletion strains, locus YKL085W, strain MDH1 (second series), hits give low values 0.98 | S. cerevisiae deletion strains, locus YKL085W, strain MDH1, hits give low values 0.98 | S. cerevisiae deletion strains, locus YKL160W, strain elf1, hits give low values 1.01 | S. cerevisiae deletion strains, locus YKL190W, strain CNB1, hits give low values 0.976 | S. cerevisiae deletion strains, locus YKR001C, strain vps1, hits give low values 0.969 | S. cerevisiae deletion strains, locus YKR026C, strain gcn3, hits give low values 1.02 | S. cerevisiae deletion strains, locus YKR091W, strain srl3, hits give low values 1.01 | S. cerevisiae deletion strains, locus YLL001W, strain dnm1, hits give low values 1.02 | S. cerevisiae deletion strains, locus YLL026W, hits give low values 1.01 | S. cerevisiae deletion strains, locus YLL041C, strain sdh2, hits give low values 1 | S. cerevisiae deletion strains, locus YLR027C, strain aat2, hits give low values 1.01 | S. cerevisiae deletion strains, locus YLR039C, strain RIC1, hits give low values 0.959 | S. cerevisiae deletion strains, locus YLR058C, strain SHM2, hits give low values 0.971 | S. cerevisiae deletion strains, locus YLR102C, strain apc9, hits give low values 0.992 | S. cerevisiae deletion strains, locus YLR113W, strain HOG1, hits give low values 0.967 | S. cerevisiae deletion strains, locus YLR221C, strain rsa3, hits give low values 0.995 | S. cerevisiae deletion strains, locus YLR258W, strain gsy2, hits give low values 1.01 | S. cerevisiae deletion strains, locus YLR262C, strain YPT6 (second series), hits give low values 1.02 | S. cerevisiae deletion strains, locus YLR262C, strain YPT6, hits give low values 0.964 | S. cerevisiae deletion strains, locus YLR268W, strain sec22, hits give low values 0.904 | S. cerevisiae deletion strains, locus YLR320W, strain mms22, hits give low values 1.01 | S. cerevisiae deletion strains, locus YLR330W, strain CHS5, hits give low values 0.995 | S. cerevisiae deletion strains, locus YLR342W, strain FKS1 (second series), hits give low values 1.02 | S. cerevisiae deletion strains, locus YLR342W, strain FKS1, hits give low values 1.01 | S. cerevisiae deletion strains, locus YLR357W, strain rsc2, hits give low values 0.995 | S. cerevisiae deletion strains, locus YLR370C, strain arc18, hits give low values 1.03 | S. cerevisiae deletion strains, locus YLR371W, strain rom2, hits give low values 0.984 | S. cerevisiae deletion strains, locus YLR384C, strain iki3, hits give low values 1.01 | S. cerevisiae deletion strains, locus YLR418C, strain cdc73, hits give low values 0.979 | S. cerevisiae deletion strains, locus YML016C, strain PPZ1, hits give low values 0.996 | S. cerevisiae deletion strains, locus YML032C, strain rad52, hits give low values 0.979 | S. cerevisiae deletion strains, locus YML120C, strain ndi1, hits give low values 1.02 | S. cerevisiae deletion strains, locus YML124C, strain tub3, hits give low values 0.978 | S. cerevisiae deletion strains, locus YMR058W, strain fet3, hits give low values 1.02 | S. cerevisiae deletion strains, locus YMR078C, strain ctf18, hits give low values 0.974 | S. cerevisiae deletion strains, locus YMR125W, strain sto1, hits give low values 1.03 | S. cerevisiae deletion strains, locus YMR129W, hits give low values 1.02 | S. cerevisiae deletion strains, locus YMR205C, strain PFK2, hits give low values 1.02 | S. cerevisiae deletion strains, locus YMR223W, strain ubp8, hits give low values 1 | S. cerevisiae deletion strains, locus YMR231W, strain pep5, hits give low values 1.01 | S. cerevisiae deletion strains, locus YMR263W, strain SAP30, hits give low values 0.978 | S. cerevisiae deletion strains, locus YMR307W, strain GAS1, hits give low values 1.1 | S. cerevisiae deletion strains, locus YNL067W, strain RPL9B, hits give low values 0.977 | S. cerevisiae deletion strains, locus YNL071W, strain lat1, hits give low values 1.02 | S. cerevisiae deletion strains, locus YNL153C, strain GIM3, hits give low values 0.962 | S. cerevisiae deletion strains, locus YNL183C, strain NPR1, hits give low values 0.921 | S. cerevisiae deletion strains, locus YNL209W, strain ssb2, hits give low values 1.02 | S. cerevisiae deletion strains, locus YNL233W, strain BNI4, hits give low values 0.984 | S. cerevisiae deletion strains, locus YNL248C, strain rpa49, hits give low values 1.02 | S. cerevisiae deletion strains, locus YNL250W, strain rad50, hits give low values 0.98 | S. cerevisiae deletion strains, locus YNL271C, strain bni1, hits give low values 0.985 | S. cerevisiae deletion strains, locus YNL298W, strain CLA4, hits give low values 0.988 | S. cerevisiae deletion strains, locus YNL307C, strain MCK1, hits give low values 0.983 | S. cerevisiae deletion strains, locus YNL322C, strain KRE1 (second series), hits give low values 0.997 | S. cerevisiae deletion strains, locus YNL322C, strain KRE1, hits give low values 0.992 | S. cerevisiae deletion strains, locus YNR049C, strain mso1, hits give low values 1.01 | S. cerevisiae deletion strains, locus YNR052C, strain pop2, hits give low values 0.987 | S. cerevisiae deletion strains, locus YOL006C, strain TOP1, hits give low values 0.997 | S. cerevisiae deletion strains, locus YOL012C, strain htz1 1.64 | S. cerevisiae deletion strains, locus YOL147C, strain pex11, hits give low values 0.988 | S. cerevisiae deletion strains, locus YOR001W, strain rrp6, hits give low values 1.02 | S. cerevisiae deletion strains, locus YOR061W, strain CKA2, hits give low values 0.961 | S. cerevisiae deletion strains, locus YOR069W, strain VPS5, hits give low values 0.995 | S. cerevisiae deletion strains, locus YOR070C, strain gyp1, hits give low values 1.01 | S. cerevisiae deletion strains, locus YOR080W, strain dia2, hits give low values 1.02 | S. cerevisiae deletion strains, locus YOR083W, strain WHI5, hits give low values 0.99 | S. cerevisiae deletion strains, locus YOR106W, strain vam3, hits give low values 1.03 | S. cerevisiae deletion strains, locus YOR136W, strain idh2, hits give low values 0.98 | S. cerevisiae deletion strains, locus YOR144C, strain elg1, hits give low values 0.977 | S. cerevisiae deletion strains, locus YOR184W, strain ser1, hits give low values 0.98 | S. cerevisiae deletion strains, locus YOR231W, strain MKK1, hits give low values 0.975 | S. cerevisiae deletion strains, locus YOR265W, strain rbl2, hits give low values 1.01 | S. cerevisiae deletion strains, locus YOR270C, strain vph1, hits give low values 1.02 | S. cerevisiae deletion strains, locus YOR290C, strain snf2, hits give low values 0.998 | S. cerevisiae deletion strains, locus YOR316C, strain cot1, hits give low values 0.969 | S. cerevisiae deletion strains, locus YPL051W, strain arl3, hits give low values 1 | S. cerevisiae deletion strains, locus YPL055C, strain LGE1, hits give low values 0.94 | S. cerevisiae deletion strains, locus YPL078C, strain atp4, hits give low values 1.02 | S. cerevisiae deletion strains, locus YPL106C, strain sse1, hits give low values 1.03 | S. cerevisiae deletion strains, locus YPL240C, strain hsp82, hits give low values 1.02 | S. cerevisiae deletion strains, locus YPL256C, strain CLN2, hits give low values 0.96 | S. cerevisiae deletion strains, locus YPR119W, strain clb2, hits give low values 0.986 | S. cerevisiae deletion strains, locus YPR141C, strain kar3, hits give low values 0.972 | S. cerevisiae deletion strains, locus YPR163C, strain tif3, hits give low values 0.989 | S. cerevisiae deletion strains, locus YPR167C, strain met16, hits give low values 0.987 | S. cerevisiae deletion strains, strain wtn01, hits give low values 0.991 | S. cerevisiae strains, strain wild type, hits give low values 0.986

From PubChem BioAssay AID1159580 (chemical genetic matrix, 2015)
